We go through 10 molecules from PubChem BioAssay (NCATS).

The test system of one assay is MCC-13. As to the kind of experiment: qHTS assay to identify novel small-molecules to repurpose for Merkel cell carcinoma treatment (AID 1296009). Also: nearly all actives have a fitted effect of over 60% in size. Also: potency is read from the fitted curve at half-maximal effect. Particulars: MCC and control cell lines, CellTiter-Glo viability, 72 h; series mostly up to 46 µM. The essentials:
(§1)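 Cells were incubated with compound for 72 hr at 37 degree celsius before CellTiter-Glo addition. Luminescence was normalized with no-cell wells as full cytotoxicity and DMSO as baseline.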
(In qHTS, concentration-response curves come from the screen itself.)

For a further assay, the system named is MCC-26. The assay is described as above. The settings on record: MCC and control cell lines, CellTiter-Glo viability, 72 h; series mostly up to 46 µM. In a few lines:
as §1
(In general: Cellular ATP, detected with luciferase, serves as a proxy for viable cell number.)

The next assay has as its system MKL-1. The assay is described as above. The settings on record: MCC and control cell lines, CellTiter-Glo viability, 72 h; series mostly up to 46 µM. In a few lines:
as §1

In a further assay the test system is MKL-2. Described as above. The settings on record: MCC and control cell lines, CellTiter-Glo viability, 72 h; series mostly up to 46 µM. The essentials:
as §1

A further assay concerns NIH3T3. The description is as above. The settings on record: MCC and control cell lines, CellTiter-Glo viability, 72 h; at 44.8 µM (top of the series) unless noted. The essentials:
as §1

In the next assay the test system is UISO. The description is as above. Particulars: MCC and control cell lines, CellTiter-Glo viability, 72 h; series mostly up to 46 µM. In a few lines:
as §1

The subject of a further assay is WaGa. The description is as above. The settings on record: MCC and control cell lines, CellTiter-Glo viability, 72 h; series mostly up to 46 µM. The essentials: as §1
A further assay deals with C33A. The assay is described as follows: Primary qHTS to identify gynecologic anti-cancer compounds using libraries of approved drugs and bioactive compounds (AID 1345084). Also: nearly all actives have a fitted effect of over 55% in size. The settings on record: Gynecologic cancer cell panel viability, ATPlite luminescence, 48 h; series mostly up to 57.5 µM. In a few lines:
(§2)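 Five-point cytotoxicity, 48 h drug exposure at 37 C, 5% CO2, on cells seeded 16 h beforehand. ATP content read by ATPlite luminescence.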

The subject of the next assay is CAOV3. The description is as above. Particulars: Gynecologic cancer cell panel viability, ATPlite luminescence, 48 h; series mostly up to 57.5 µM. In a few lines:
as §2

A further assay concerns CASKI. The assay is described as above. The settings on record: Gynecologic cancer cell panel viability, ATPlite luminescence, 48 h; series mostly up to 57.5 µM. The essentials: as §2
The test system of another assay is Es-2. Described as above. Particulars: Gynecologic cancer cell panel viability, ATPlite luminescence, 48 h; series mostly up to 57.5 µM. The essentials: as §2
A further assay has as its system HeLa. The description is as above. The settings on record: Gynecologic cancer cell panel viability, ATPlite luminescence, 48 h; series mostly up to 57.5 µM. In a few lines:
as §2

A further assay concerns Hek293T. The assay is described as above. Particulars: Gynecologic cancer cell panel viability, ATPlite luminescence, 48 h, control line for the selectivity index; series mostly up to 57.5 µM. In a few lines: as §2
Another assay concerns JEG-3. The assay is described as above. The settings on record: Gynecologic cancer cell panel viability, ATPlite luminescence, 48 h; series mostly up to 57.5 µM. The essentials: as §2
The test system of a further assay is OV90. The assay is described as above. Particulars: Gynecologic cancer cell panel viability, ATPlite luminescence, 48 h; series mostly up to 57.5 µM. In a few lines: as §2
The subject of another assay is PA-1. The description is as above. Particulars: Gynecologic cancer cell panel viability, ATPlite luminescence, 48 h; series mostly up to 57.5 µM. The essentials:
as §2

The test system of the next assay is SKOV3. Described as above. The settings on record: Gynecologic cancer cell panel viability, ATPlite luminescence, 48 h; series mostly up to 57.5 µM. In a few lines:
as §2

In another assay the test system is Tov-21-G. The assay is described as above. The settings on record: Gynecologic cancer cell panel viability, ATPlite luminescence, 48 h; series mostly up to 57.5 µM. The essentials:
as §2

The test system of another assay is Tov112D. The description is as above. Particulars: Gynecologic cancer cell panel viability, ATPlite luminescence, 48 h; series mostly up to 57.5 µM. The essentials:
as §2

The nature of assay [1]: Drug repurposing screens with cells derived from glioblastoma tumor samples (AID 1345199). Also: nearly all actives have a fitted effect of over 40% in size. Particulars: GBM patient neurospheres viability, ATP luminescence, 48 h; Potency: tumour line A unless noted; series mostly up to 45.9 µM. In a few lines: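 Four patient lines of CD133+ GBM neurospheres were screened at several concentrations; hits were retested in those lines plus three slower-growing GBM lines, using 48-hour treatment and ATP-based viability.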

Results filed as inconclusive are left out. Active and inactive are the calls of the source. Calls follow the shape of the dose curve; as a rule, active = well fitted curve in the direction sought with a large enough effect; inconclusive = small, poorly fitted or top-dose-only effect, or another doubt; inactive = no such curve, though single readings can be large; an effect the other way counts as inactive or inconclusive.

As to `C1=C2CCCN[C@H]2[C@@H]2C[C@H]1[C@@H]1CCCCN1C2`, the Potency entry with MCC-13, with MCC-26, with MKL-1, with MKL-2, in the assay with UISO and in the assay on WaGa was “inactive” in each case. In addition, the molecule was called inactive with NIH3T3.

As for `COc1ccc(CC2NCCc3cc(OC)c(OC)cc32)cc1OC` (stereo unspecified), the Potency result with MCC-13, in the assay on MCC-26, in the assay with MKL-1, in the assay with MKL-2, with UISO and with WaGa was “inactive” each time.

Regarding `CCN1C[C@]2(OC(=O)c3ccccc3NC(C)=O)CC[C@H](OC)[C@@]34[C@H]5CC6[C@@H](OC)C[C@](O)(C(C[C@@H]23)[C@@H]14)[C@@]5(O)[C@@H]6OC`, the Potency result with MCC-13, in the assay with MCC-26, in the assay with MKL-1, in the assay with MKL-2, in the assay with UISO and in the assay on WaGa was “inactive” each time. In addition, the result with NIH3T3 was inactive.

For the molecule `O=C(Oc1ccc([N+](=O)[O-])cc1)N1CCN(Cc2cccc(Oc3ccccc3)c2)CC1`, the Potency result in the assay on MCC-13, in the assay with MCC-26, in the assay on MKL-1, with MKL-2, in the assay with UISO and with WaGa was “inactive” throughout. The Potency entry in the assay on C33A, in the assay with CAOV3, in the assay with CASKI, in the assay with Es-2, with HeLa and in the assay with Hek293T was “inactive” throughout. Further, the Potency result in the assay with JEG-3, in the assay on OV90, in the assay with PA-1, in the assay with SKOV3, in the assay with Tov-21-G and in the assay with Tov112D was “inactive” throughout. In addition, in the assay with NIH3T3, the result was inactive.

Consider `Cc1ccc(Cl)c(O)c1`, for which the Potency entry with MCC-13, in the assay on MCC-26, in the assay with MKL-1, with MKL-2, in the assay on UISO and in the assay with WaGa was “inactive” throughout. The Potency result in the assay with C33A, in the assay with CASKI, in the assay with Es-2, in the assay with HeLa, with Hek293T and in the assay with JEG-3 was “inactive” in each case. Moreover, the Potency entry (with OV90; in the assay on PA-1; with SKOV3; in the assay on Tov-21-G; in the assay on Tov112D; in assay [1]) was “inactive” in each case. For the same molecule, the outcome in the assay with NIH3T3 was inactive.

As to `C[C@](O)(COc1ccc(C#N)cc1)C(=O)Nc1ccc(C#N)c(C(F)(F)F)c1`, the Potency result in the assay on MCC-13, in the assay with MCC-26, in the assay with MKL-1, in the assay with MKL-2, in the assay on UISO and with WaGa was “inactive” each time.

Take `c1ccc(CCCN2CCN(CCOC(c3ccccc3)c3ccccc3)CC2)cc1`: the Potency result in the assay with MCC-13, in the assay with MCC-26 and with MKL-1 was “inactive” each time. In addition, the Potency with MKL-2 is 20.9 µM (active).

Consider `C[C@H]([C@H](O)CCC(C)(C)O)[C@H]1CC[C@@]2(O)C3=CC(=O)[C@@H]4C[C@@H](O)[C@@H](O)C[C@]4(C)[C@@H]3CC[C@]12C`, for which the Potency result in the assay with MCC-13, in the assay with MCC-26, in the assay on MKL-1, in the assay on MKL-2, in the assay on UISO and with WaGa was “inactive” each time. In addition, the outcome in the assay with NIH3T3 was inactive.

As for `COC1=C[C@@H]2[C@@H]3Cc4ccc(OC)c(O)c4[C@]2(CCN3C)CC1=O`, the Potency result with MCC-13, in the assay with MCC-26, with MKL-1, in the assay on MKL-2, in the assay with UISO and in the assay on C33A was “inactive” in each case. Moreover, the Potency result in the assay on CAOV3, in the assay on CASKI, with Es-2, in the assay with HeLa, with Hek293T and with JEG-3 was “inactive” each time. In addition, the Potency entry with OV90, with PA-1, in the assay on SKOV3, in the assay with Tov-21-G and in the assay with Tov112D was “inactive” each time. Moreover, in the assay on NIH3T3, the molecule was called inactive.

As for `Cc1cc(O)ccc1Cl`, the Potency entry in the assay with MCC-13, in the assay with MCC-26, with MKL-1, in the assay on MKL-2, in the assay with UISO and with WaGa was “inactive” throughout. Also, the Potency entry in the assay with C33A, with CASKI, in the assay with Es-2, with HeLa, in the assay with Hek293T and in the assay with JEG-3 was “inactive” in each case. Also, the Potency result (in the assay with PA-1; with SKOV3; in the assay on Tov-21-G; in the assay with Tov112D; in [1]) was “inactive” in each case. Moreover, the outcome with NIH3T3 was inactive.
